Screening data deposited in PubChem BioAssay by National Center for Advancing Translational Sciences (NCATS).
RE007 growth inh = less growth of the S. pombe RE007 Vpr strain; Potency, µM (highest dose often 92.2 µM), without a hit: top-dose activity change, negative = less growth, most hits filed as inhibitors; hit rate 0.21% among 360,000; S. pombe RE007 Vpr strain, BacTiter-Glo ATP luminescence, 24 h; active = well fitted falling curve with a large enough effect; inconclusive = small, poorly fitted or top-dose-only effect; inactive = no such curve, though single readings can be large or run the other way; also: % is scaled to controls: 0 for no effect and ±100 for the full control effect; nearly all actives have a fitted effect of over 50% in size
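Fission yeast RE007 carrying one integrated HIV-1 vpr copy, seeded at OD 0.01 in PMG+AL medium with 23 nL pinned compound. Grown 24 h at 30 degrees; viability read by BacTiter-Glo luminescence after 5 min.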
Pf growth 96h = P. falciparum growth inhibition at 96 hours; P. falciparum luciferase reporter growth, 96 h; Potency, µM (highest dose often 28.7 µM), without a hit: at the top dose activity change, negative = inhibition, usual class: inhibitors; hit rate 6.9% among 320,000; AID 504834; also: % is scaled to controls: 0 for no effect and ±100 for the full control effect
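Compounds incubated with erythrocytes infected by luciferase-expressing P. falciparum (2% hematocrit, 0.05% parasitemia final) for 96 hours, 37 C in 5% CO2. Growth inhibition scored as decreased luciferase luminescence.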
Pf growth 48h = inhibits P. falciparum growth in the first generation, 48 h. hit rate 5.9% among 310,000. AID 504832. Potency, µM (top dose mostly 28.7 µM), for inactives: at the top dose activity change, negative = inhibition, most hits filed as inhibitors. P. falciparum luciferase growth in erythrocytes, 48 h; also: % is scaled to controls: 0 for no effect and ±100 for the full control effect
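Parasite viability was followed by luminescence of a genomically integrated firefly luciferase. Cultures held 0.1% parasitemia at 2% hematocrit (final), incubated under 5% CO2 at 37 C.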
NS1 function inh = blocks influenza NS1 protein function; Potency, µM (titrated, usually from 46.1 µM), for the others: top-dose activity, positive = more growth; hit rate 0.4% among 270,000; AID 2326; calls by dose curve; also: actives are rising curves; nearly all actives have a fitted effect of over 50% in size
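Read-out: OD600 growth recovery of NS1-expressing budding yeast. Cells grown overnight at 30C in -URA glucose medium, washed, resuspended and diluted 1:100 in 2% galactose assay medium, pH 6.0. Same strain lacking NS1 served as positive control.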
SARS PLP yeast = SARS-CoV PLP inhibition in yeast | AID 485353 | S. cerevisiae expressing SARS-CoV PLpro, growth rescue | Potency, µM (top dose mostly 32.9 µM), for inactives: at the top dose activity, positive = growth rescue, most hits filed as activators | hit rate 0.19% among 330,000; calls by dose curve; also: 0% is about no effect; nearly all actives have a fitted effect of over 55% in size
Active calls of the source: *; u = inconclusive; x = not tested or not shown. The list is not random: actives were taken first. Their share in the collection is about 9.5%. Unless noted, calls follow the shape of the dose curve; as a rule, active = well fitted inhibition curve with a large enough effect; inconclusive = small, poorly fitted or top-dose-only effect, or another doubt; inactive = no such curve, though single readings can be large or run the other way. Potency is read from the fitted curve at half-maximal effect.

SMILES	RE007 growth inh	Pf growth 96h	Pf growth 48h	NS1 function inh	SARS PLP yeast
Cc1nonc1CN(C)C(=O)c1cc(COc2ccc(F)cc2Cl)on1	2%	-16%	17%	-19%	4%
C=CCN(C)CC/C=C1\c2ccccc2CSc2ccccc21	4%	u	u	-9%	-20%
O=C(O)c1ccccc1NS(=O)(=O)c1ccc2c3c(cccc13)C(=O)N2	5%	1%	13%	5%	4%
CC1Cc2ccccc2N1c1ncnc2c1nnn2Cc1ccccc1 (stereo not drawn)	-3%	-19%	-6%	-21%	-1%
CCOC(=O)Nc1ccc(S(=O)(=O)Nn2cnnc2)cc1	5%	-1%	-10%	u	22µM*
CCOC(=O)C(NC(=O)CC)(Nc1nc2c(s1)CCCC2)C(F)(F)F (stereo not drawn)	8%	u	u	-4%	27%
CC(C)c1ccccc1NC(=O)CSc1n[nH]c(=O)n1C1CC1	-2%	-19%	-1%	x	0%
O=C(NC1CCCCCC1)c1c(O)nc2sccn2c1=O	u	4.7µM*	6.6µM*	x	-40%
C/C(O)=C(/C#N)c1nc2ccccc2[nH]1	10%	-13%	37%	-10%	6%
CC12COC3(P(=O)(c4ccccc4)c4ccccc4)CC1CCC23CP(=O)(c1ccccc1)c1ccccc1 (stereo not drawn)	26%	0.93µM*	1.2µM*	x	-1%
Cc1cc(OCC(=O)Nc2ccc3c(c2)OCCO3)ccc1Cl	-22%	8.3µM*	3%	-74%	-33%
N=c1c(C(=O)NCc2ccco2)cc2c(=O)n3ccccc3nc2n1CCc1ccccc1	0%	x	0.93µM*	-3%	-5%
COc1ccc2c(c1)C(NC(C)=O)CCc1cc(OC)c(OC)c(OC)c1-2 (stereo not drawn)	15%	x	x	x	x
Cc1ccc(CN2CCc3[nH]c(=O)[nH]c(=O)c3C2)cc1	-6%	1.2µM*	2%	0%	1%
NC(=O)[C@H]1CC2(CC(c3cccc(NC(=O)[C@H]4CCC(=O)N4)c3)=NO2)CN1C(=O)CC(c1ccccc1)c1ccccc1 (stereo partly drawn)	4%	u	-39%	-46%	0%
CC(C)[C@@H](C)/C=C\[C@@H](C)[C@@H]1CC[C@H]2C3=CC=C4C[C@@H](O)CC[C@]4(C)[C@H]3CC[C@]21C	x	x	x	-1%	x
COc1ccc(-c2nc3ccccc3c(=O)n2N)cc1	18%	31%	35%	0%	4%
COCCCN1CC(=O)N2C(c3cccc(OC)c3OC)c3[nH]c4ccccc4c3C[C@H]2C1=O (stereo partly drawn)	1%	12µM*	9.3µM*	-7%	0%
CC(=O)CC(=O)NC1C2CC3CC(C2)CC1C3 (stereo not drawn)	16%	-29%	u	0%	-6%
CN(Cc1ccccc1F)C(=O)CN1CCN(S(=O)(=O)c2ccc3c(c2)OCCCO3)CC1	-10%	u	u	x	-8%
COc1ccc(CCN(C)CC(O)COc2c(C)ccc(C)c2C)cc1OC (stereo not drawn)	-4%	u	15µM*	5%	1%
CCOC(=O)c1c(NC(=O)C2CC2)sc2c1CC(C)(C)OC2	2%	-4%	12µM*	-8%	-1%
Cn1cc(C=O)c2cc(F)ccc21	-6%	28%	9%	2%	0%
CC1CCN(C(=O)c2ncn3c2c(=O)[nH]c2ccc(Br)cc23)CC1	-9%	x	x	x	x
S=C1N(c2ccccc2)C(c2ccc(Cl)cc2)N2CCCN12 (stereo not drawn)	4%	u	-17%	6%	5%
CCCC(=O)C1=C(O)C(C(=O)OC)C(C)(C)CC1=Nc1ccccc1 (stereo not drawn)	14%	-4%	4.1µM*	-43%	1%
Cc1cc(C)c(NC(=O)C2CCCN2C)c(C)c1 (stereo not drawn)	14%	8.3µM*	39%	4%	5%
NC(=O)CSc1nc2scc(-c3ccco3)c2c(=O)n1-c1ccccc1	8%	x	-6%	10%	2%
COc1ccc(OC)c(NC(=O)CN(c2ccc(C)cc2)S(=O)(=O)c2c(C)noc2C)c1	0%	1.9µM*	u	-53%	-3%
Cc1cccc(-c2csc(N3CCC(C(N)=O)CC3)n2)c1	x	14%	u	x	x
